From PubChem BioAssay (EPA / NIEHS)
The source made the active and inactive calls. How the source made its calls: active means hit-call score of the fitted dose curve at least 0.9, where 1 is the maximum; inactive means score below 0.9.

Key:
[1] = ATG_ISRE_CIS: Attagene CIS-FACTORIAL HepG2 Assay for human Interferon Regulatory Factor 1 (IRF1) binding to an Interferon-Stimulated Response Element (ISRE) (AID 2282948); conditions: HepG2 ISRE cis-reporter (Attagene), mRNA transcription readout; actives raise or lower the signal
Method in brief: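 Quantitation relies on labelled RT-PCR fragments separated by capillary electrophoresis. Human HepG2 cells bearing cis-promoter reporter constructs were treated 24 h; DMSO served as baseline for bidirectional fitting.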

[2] = ATG_M_32_CIS: Attagene CIS-FACTORIAL HepG2 Assay for M32 Transcription Factor (Internal Marker) (AID 2282949); conditions: HepG2 Attagene cis-factorial M32 reporter, mRNA; actives raise or lower the signal;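 further: background control marker of the multiplexed CIS panel rather than a real target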
Method in brief: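 Internal background marker read-out: RT-PCR/capillary electrophoresis fluorescence of reporter transcripts from transiently transfected HepG2 cells after 24 h chemical exposure. Activity fitted bidirectionally relative to DMSO negative control.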

[3] = ATG_M_06_CIS: Attagene CIS-FACTORIAL HepG2 Assay for M06 Transcription Factor (Internal Marker) (AID 2282950); conditions: HepG2 Attagene CIS-FACTORIAL M06 internal marker reporter; actives raise or lower the signal
Method in brief: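 HepG2 cells transiently transfected with cis-regulated multiple reporter transcription units were exposed to chemical for 24 h; reporter mRNA was quantified by RT-PCR, 6-FAM primer labelling, HpaI digestion and capillary electrophoresis, fitted bidirectionally against DMSO.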

[4] = biological target: Hypoxia-inducible factor 1-alpha (Homo sapiens) (UniProt Q16665); test: ATG_HIF1a_CIS: Attagene CIS-FACTORIAL HepG2 Assay for human Hypoxia Inducible Factor 1 (HIF1A) (AID 2282951); conditions: HepG2 Attagene cis-factorial HIF1a reporter transcription; actives raise or lower the signal
Sequence of Hypoxia-inducible factor 1-alpha (Homo sapiens) (Q16665 whole entry, looked up): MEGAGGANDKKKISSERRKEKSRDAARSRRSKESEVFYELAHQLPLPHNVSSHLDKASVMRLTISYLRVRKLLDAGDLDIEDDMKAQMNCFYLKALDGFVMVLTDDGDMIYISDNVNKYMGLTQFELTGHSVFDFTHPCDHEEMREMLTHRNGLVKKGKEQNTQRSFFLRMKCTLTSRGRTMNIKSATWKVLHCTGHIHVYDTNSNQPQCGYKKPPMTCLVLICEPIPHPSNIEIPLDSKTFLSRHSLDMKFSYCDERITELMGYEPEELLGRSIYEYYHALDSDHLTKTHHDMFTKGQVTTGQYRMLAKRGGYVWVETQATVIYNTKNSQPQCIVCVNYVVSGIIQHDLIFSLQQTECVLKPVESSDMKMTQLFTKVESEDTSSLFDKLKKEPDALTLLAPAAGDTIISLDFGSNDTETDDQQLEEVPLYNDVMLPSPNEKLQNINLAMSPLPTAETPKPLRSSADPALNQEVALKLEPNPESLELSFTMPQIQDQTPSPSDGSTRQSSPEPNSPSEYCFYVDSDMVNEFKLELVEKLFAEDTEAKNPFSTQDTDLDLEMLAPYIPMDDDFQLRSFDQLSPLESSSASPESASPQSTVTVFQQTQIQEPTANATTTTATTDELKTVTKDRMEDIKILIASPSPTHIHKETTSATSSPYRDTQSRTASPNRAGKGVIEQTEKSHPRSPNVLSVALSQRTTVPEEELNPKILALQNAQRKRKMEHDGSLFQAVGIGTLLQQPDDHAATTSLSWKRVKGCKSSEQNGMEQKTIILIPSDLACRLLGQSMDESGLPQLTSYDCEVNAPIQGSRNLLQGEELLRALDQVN
Method in brief: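 Activity is fitted in both directions relative to DMSO. Reporter transcripts are read by RT-PCR, fluorescent primer extension and capillary electrophoresis after 24 h chemical treatment. The cells are HepG2 carrying transiently transfected cis-element-driven reporter units responding to endogenous factors.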

[5] = biological target: Hepatocyte nuclear factor 6 (Homo sapiens) (UniProt Q9UBC0); test: ATG_HNF6_CIS: Attagene CIS-FACTORIAL HepG2 Assay for human Hepatocyte Nuclear Factor 6 (HNF6) (AID 2282952); conditions: HepG2 Attagene cis-factorial HNF6 reporter transcription; actives raise or lower the signal
Sequence of Hepatocyte nuclear factor 6 (Homo sapiens) (Q9UBC0 whole entry, looked up): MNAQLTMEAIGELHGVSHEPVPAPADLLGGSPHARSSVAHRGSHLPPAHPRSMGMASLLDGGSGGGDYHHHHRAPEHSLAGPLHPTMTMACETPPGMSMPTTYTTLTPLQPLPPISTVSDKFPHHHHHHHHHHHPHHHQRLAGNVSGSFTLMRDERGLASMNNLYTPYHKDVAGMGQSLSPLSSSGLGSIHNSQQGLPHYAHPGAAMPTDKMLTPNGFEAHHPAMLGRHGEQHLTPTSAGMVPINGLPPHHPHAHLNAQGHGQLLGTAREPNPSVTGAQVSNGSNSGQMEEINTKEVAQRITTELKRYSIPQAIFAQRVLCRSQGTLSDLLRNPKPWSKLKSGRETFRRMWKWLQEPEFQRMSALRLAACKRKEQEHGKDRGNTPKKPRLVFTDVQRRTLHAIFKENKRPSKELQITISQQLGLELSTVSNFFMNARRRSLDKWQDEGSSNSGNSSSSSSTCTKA
Method in brief: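 Multiplexed mRNA reporter assay in transfected HepG2; 24 h dosing; RT-PCR plus capillary electrophoresis fluorescence; DMSO-referenced bidirectional curve fitting.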

[6] = biological target: Heat shock factor protein 1 (Homo sapiens) (UniProt Q00613); test: ATG_HSE_CIS: Attagene CIS-FACTORIAL HepG2 Assay for human Heat Shock Transcription Factor 1 (HSE) (AID 2282953); conditions: HepG2 HSE cis-reporter, Attagene RNA transcription; actives raise or lower the signal
Sequence of Heat shock factor protein 1 (Homo sapiens) (Q00613 whole entry, looked up): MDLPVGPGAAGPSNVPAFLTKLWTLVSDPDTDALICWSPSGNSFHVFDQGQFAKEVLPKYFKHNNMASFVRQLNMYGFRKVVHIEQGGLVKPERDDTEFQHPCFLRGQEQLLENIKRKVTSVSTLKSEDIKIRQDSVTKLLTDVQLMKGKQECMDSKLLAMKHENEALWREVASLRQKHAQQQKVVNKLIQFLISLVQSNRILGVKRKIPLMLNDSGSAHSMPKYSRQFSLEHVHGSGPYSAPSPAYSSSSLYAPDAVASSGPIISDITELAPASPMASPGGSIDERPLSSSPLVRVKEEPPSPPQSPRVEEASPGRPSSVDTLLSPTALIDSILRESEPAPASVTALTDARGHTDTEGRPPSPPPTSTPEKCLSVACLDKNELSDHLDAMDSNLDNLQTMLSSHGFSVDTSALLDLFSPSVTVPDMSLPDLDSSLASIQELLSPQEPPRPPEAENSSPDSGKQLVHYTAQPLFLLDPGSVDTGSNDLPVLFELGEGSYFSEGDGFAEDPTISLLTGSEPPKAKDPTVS
Method in brief: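 HepG2 cells transiently transfected with multiple reporter transcription units under cis-regulatory promoter control, measuring endogenous transcription factor activity. After 24 h chemical exposure, reporter mRNA quantified by RT-PCR, fluorescent labelling, HpaI digestion and capillary electrophoresis; bidirectional fit versus DMSO.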

[7] = ATG_MRE_CIS: Attagene CIS-FACTORIAL HepG2 Assay for human Metal Responsive Element (MRE) (AID 2282954); conditions: HepG2 MRE cis-reporter transcription, Attagene multiplex; actives raise or lower the signal
Method in brief: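 Fluorescent reporter fragments separated by capillary electrophoresis give mRNA induction for the MRE unit after 24 h treatment of transfected HepG2 cells. Endogenous transcription-factor activity is read; DMSO serves as negative control and baseline.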

[8] = biological target: Paired box protein Pax-6 (Homo sapiens) (UniProt P26367); test: ATG_Pax6_CIS: Attagene CIS-FACTORIAL HepG2 Assay for human Paired Box 6 (PAX6) (AID 2282956); conditions: HepG2 CIS-FACTORIAL PAX6 reporter transcription, RNA readout; actives raise or lower the signal
Sequence of Paired box protein Pax-6 (Homo sapiens) (P26367 whole entry, looked up): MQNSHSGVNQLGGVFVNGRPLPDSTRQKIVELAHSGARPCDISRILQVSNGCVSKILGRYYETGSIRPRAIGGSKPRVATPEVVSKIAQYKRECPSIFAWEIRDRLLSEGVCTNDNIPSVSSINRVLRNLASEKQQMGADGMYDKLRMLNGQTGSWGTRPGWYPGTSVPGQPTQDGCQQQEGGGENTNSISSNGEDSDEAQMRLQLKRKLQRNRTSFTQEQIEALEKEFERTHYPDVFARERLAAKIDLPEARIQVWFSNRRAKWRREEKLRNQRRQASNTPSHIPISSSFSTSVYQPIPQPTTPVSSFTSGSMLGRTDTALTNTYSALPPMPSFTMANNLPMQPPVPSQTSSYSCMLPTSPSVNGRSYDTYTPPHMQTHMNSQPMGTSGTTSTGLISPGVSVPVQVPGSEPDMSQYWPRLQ
Method in brief: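 After twenty-four hours of chemical exposure, transfected HepG2 cells are harvested for RNA. Cis-promoter reporter transcripts are amplified, fluorescently labelled and sized by capillary electrophoresis, with gain and loss of signal scored against DMSO.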

[9] = ATG_PXRE_CIS: Attagene CIS-FACTORIAL HepG2 Assay for human Pregnane X Receptor Element (PXRE) (AID 2282957); conditions: HepG2 Attagene CIS-FACTORIAL PXRE reporter, mRNA; actives raise or lower the signal
Method in brief: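 Cells: HepG2, transiently transfected reporter units under cis promoter control. Exposure: 24 h. Detection: reporter mRNA via RT-PCR/CE fluorescence; bidirectional fitting, DMSO-referenced.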

[10] = ATG_PPRE_CIS: Attagene CIS-FACTORIAL HepG2 Assay for human Peroxisome Proliferator-activated Response Element (PPRE) (AID 2282958); conditions: HepG2 PPRE cis-element reporter, Attagene transcription factor profiling; actives raise or lower the signal
Method in brief: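 Endogenous PPRE-driven transcription is measured in HepG2 cells carrying transfected multi-reporter constructs. Reporter transcripts are quantified by RT-PCR, HpaI digestion and capillary electrophoresis 24 h after dosing. DMSO baseline, bidirectional fit.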

[11] = ATG_RORE_CIS: Attagene CIS-FACTORIAL HepG2 Assay for human RAR-related Orphan Receptor Element (RORE) (AID 2282959); conditions: HepG2 Attagene cis-factorial RORE reporter, mRNA; actives raise or lower the signal
Method in brief: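 RORE reporter transcripts reflecting endogenous factor activity were read after 24 h compound exposure of transfected HepG2 cells, using reverse transcription, PCR, fluorescent labelling and capillary electrophoresis sizing. Gain or loss fitted against DMSO.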

[12] = biological target: Transcription factor Sp1 (Homo sapiens) (UniProt P08047); test: ATG_Sp1_CIS: Attagene CIS-FACTORIAL HepG2 Assay for human Specificity Protein 1 (Sp1) (AID 2282961); conditions: HepG2 Sp1 cis-reporter transcription, actives raise or lower the signal
Sequence of Transcription factor Sp1 (Homo sapiens) (P08047 whole entry, looked up): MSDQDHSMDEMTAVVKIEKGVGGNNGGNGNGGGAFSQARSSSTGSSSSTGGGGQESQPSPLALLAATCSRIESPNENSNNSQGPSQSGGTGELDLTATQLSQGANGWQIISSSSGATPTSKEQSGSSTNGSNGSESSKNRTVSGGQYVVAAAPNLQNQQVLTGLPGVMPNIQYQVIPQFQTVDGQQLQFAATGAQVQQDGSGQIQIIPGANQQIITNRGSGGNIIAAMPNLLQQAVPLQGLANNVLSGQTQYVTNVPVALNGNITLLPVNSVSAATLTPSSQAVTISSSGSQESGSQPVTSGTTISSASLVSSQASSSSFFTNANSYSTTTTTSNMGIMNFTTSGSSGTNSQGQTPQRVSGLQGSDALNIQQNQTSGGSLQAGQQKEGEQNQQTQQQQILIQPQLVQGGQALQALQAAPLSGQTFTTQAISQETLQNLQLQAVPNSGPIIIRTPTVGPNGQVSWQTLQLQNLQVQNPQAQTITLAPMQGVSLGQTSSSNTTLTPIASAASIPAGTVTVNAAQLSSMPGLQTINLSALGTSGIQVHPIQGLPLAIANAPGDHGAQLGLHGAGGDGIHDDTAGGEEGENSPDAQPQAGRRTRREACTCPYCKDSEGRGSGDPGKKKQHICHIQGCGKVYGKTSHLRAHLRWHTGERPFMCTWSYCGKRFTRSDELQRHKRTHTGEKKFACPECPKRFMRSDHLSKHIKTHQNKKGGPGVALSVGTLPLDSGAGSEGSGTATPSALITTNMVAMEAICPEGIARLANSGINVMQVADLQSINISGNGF
Method in brief: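 Read-out is reporter transcript level, measured by RT-PCR and fluorescent capillary electrophoresis after 24 h chemical treatment. System: transiently transfected HepG2 cells reporting endogenous transcription factor activity; gain or loss fitted against DMSO baseline.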

[13] = ATG_SREBP_CIS: Attagene CIS-FACTORIAL HepG2 Assay for human Sterol Regulatory Element Binding (SREBP) (AID 2282962); conditions: HepG2 Attagene cis-factorial SREBP reporter, mRNA; actives raise or lower the signal
Method in brief: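 Twenty-four hours after chemical dosing of transfected HepG2 cultures, reporter RNA was converted to cDNA, amplified, end-labelled with 6-FAM and resolved by capillary electrophoresis. Responses were fitted relative to DMSO.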

[14] = biological target: Signal transducer and activator of transcription 3 (Homo sapiens) (UniProt P40763); test: ATG_STAT3_CIS: Attagene CIS-FACTORIAL HepG2 Assay for human Signal Transducer and Activator of Transcription 3 (STAT3) (AID 2282963); conditions: HepG2, Attagene cis-factorial STAT3 reporter transcription; actives raise or lower the signal
Sequence of Signal transducer and activator of transcription 3 (Homo sapiens) (P40763 whole entry, looked up): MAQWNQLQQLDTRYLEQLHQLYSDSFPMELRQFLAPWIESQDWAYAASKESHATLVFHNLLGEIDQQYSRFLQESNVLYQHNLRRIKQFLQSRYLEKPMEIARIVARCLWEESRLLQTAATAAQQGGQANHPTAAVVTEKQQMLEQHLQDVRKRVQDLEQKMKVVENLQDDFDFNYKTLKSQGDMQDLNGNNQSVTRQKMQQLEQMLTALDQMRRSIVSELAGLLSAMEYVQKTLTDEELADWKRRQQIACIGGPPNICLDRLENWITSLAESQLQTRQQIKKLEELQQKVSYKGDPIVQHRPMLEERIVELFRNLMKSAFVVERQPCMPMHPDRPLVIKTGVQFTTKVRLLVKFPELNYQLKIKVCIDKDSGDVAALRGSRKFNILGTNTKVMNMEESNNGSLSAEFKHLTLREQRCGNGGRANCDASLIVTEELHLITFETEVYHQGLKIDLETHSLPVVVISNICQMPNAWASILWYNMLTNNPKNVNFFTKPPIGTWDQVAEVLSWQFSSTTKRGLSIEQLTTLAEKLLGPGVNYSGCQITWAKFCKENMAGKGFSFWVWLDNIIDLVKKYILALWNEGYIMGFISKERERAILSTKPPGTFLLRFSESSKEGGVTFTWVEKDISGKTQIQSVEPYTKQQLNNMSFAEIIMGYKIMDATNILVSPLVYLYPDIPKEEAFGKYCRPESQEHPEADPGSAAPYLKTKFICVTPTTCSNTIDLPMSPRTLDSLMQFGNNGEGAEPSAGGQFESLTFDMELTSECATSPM
Method in brief: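 Values derive from bidirectional fits relative to DMSO of reporter mRNA levels, measured by RT-PCR with capillary electrophoresis, in HepG2 cells carrying transiently transfected cis-regulated reporter units and exposed 24 h.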

[15] = ATG_TA_CIS: Attagene CIS-FACTORIAL HepG2 Assay for human TA Basal Promoter (AID 2282964); conditions: HepG2 Attagene CIS-factorial TA basal promoter reporter; actives raise or lower the signal
Method in brief: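 HepG2 cells transiently transfected with multiplexed cis-promoter reporter units, dosed 24 h. Reporter mRNA measured by RT-PCR, 6-FAM labelling, HpaI digestion and capillary electrophoresis; bidirectional fit versus DMSO baseline, serving as background control.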

[16] = ATG_TCF_b_cat_CIS: Attagene CIS-FACTORIAL HepG2 Assay for human T-Cell-Factor with beta-catenin (TCF/b-cat) (AID 2282965); conditions: HepG2 TCF/beta-catenin cis-reporter transcription, actives raise or lower the signal
Method in brief: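 HepG2 cells transiently transfected with cis-promoter-driven multiplexed reporter units; reporter mRNA measured 24 h after dosing by RT-PCR, FAM labelling, HpaI digestion and capillary electrophoresis. Bidirectional fitting relative to DMSO baseline.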

[17] = ATG_GRE_CIS: Attagene CIS-FACTORIAL HepG2 Assay for human Glucocorticoid Response Elements (GRE) (AID 2282947); conditions: HepG2 GRE cis-reporter, Attagene multiplex mRNA; actives raise or lower the signal
Method in brief: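 Endogenous transcription factor activity is read through cis-element reporter constructs transiently transfected into HepG2 cells. After 24 h treatment, labelled RT-PCR products are resolved by capillary electrophoresis; DMSO sets baseline for bidirectional curve fitting.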

[18] = ATG_PBREM_CIS: Attagene CIS-FACTORIAL HepG2 Assay for human Phenobarbital-responsive Enhancer Module (PBREM) (AID 2282955); conditions: HepG2 PBREM cis-reporter, Attagene multiplexed transcription; actives raise or lower the signal
Method in brief: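 Endogenous transcription factor activity was read from reporter transcripts in transiently transfected human HepG2 liver cells after 24 h dosing. RT-PCR products were fluorescently labelled, HpaI-cut and sized by capillary electrophoresis; activity fitted bidirectionally against DMSO baseline.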

[19] = ATG_Sox_CIS: Attagene CIS-FACTORIAL HepG2 Assay for human SRY-box transcription factor (SOX) (AID 2282960); conditions: HepG2 Attagene cis-factorial SOX reporter, mRNA; actives raise or lower the signal
Method in brief: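 Reporter transcripts, measured by RT-PCR and capillary electrophoresis of labelled fragments, report endogenous SOX transcription factor activity. Transiently transfected human HepG2 cells receive chemical for 24 h; changes in either direction are fitted relative to DMSO.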

Measured: AC50

CC(C1CC1)C(O)(Cn1cncn1)c1ccc(Cl)cc1 (configuration not stated)
active: [9] 24.8 µM
not listed: [17] | [18] | [19]
inactive: all other assays above

CCC(=NOC/C=C/Cl)C1=C(O)CC(C2CCOCC2)CC1=O (configuration not stated)
not listed: [11] | [13] | [19]
inactive: all other assays above

CCOP(=O)(SC(C)CC)N1CCSC1=O (configuration not stated)
active: [9] 22.9 µM
not listed: [11] | [17] | [19]
inactive: all other assays above

CCC(=O)Nc1ccc(Cl)c(Cl)c1
active: [9] 50 µM
not listed: [10] | [11] | [13] | [17] | [19]
inactive: all other assays above

CCCCN(CC)c1c([N+](=O)[O-])cc(C(F)(F)F)cc1[N+](=O)[O-]
active: [18] 14.9 µM | [9] 7.62 µM
not listed: [11]
inactive: all other assays above

CCOP(=S)(OCC)Oc1ccc2c(C)c(Cl)c(=O)oc2c1
active: [9] 1.46 µM | [10] 15 µM
not listed: [11] | [13] | [19]
inactive: all other assays above

CN(C)C(=O)Nc1cccc(C(F)(F)F)c1
not listed: [11] | [13] | [17] | [19]
inactive: all other assays above

CC[C@H](C)[C@H]1O[C@]2(C=C[C@@H]1C)C[C@@H]1C[C@@H](C/C=C(\C)[C@@H](O[C@H]3C[C@H](OC)[C@@H](O[C@H]4C[C@H](OC)[C@@H](NC)[C@H](C)O4)[C@H](C)O3)[C@@H](C)/C=C/C=C3\CO[C@@H]4[C@H](O)C(C)=C[C@@H](C(=O)O1)[C@]34O)O2
not listed: [6] | [10] | [13] | [17] | [19]
inactive: all other assays above

Cc1nn(-c2cc(NS(C)(=O)=O)c(Cl)cc2Cl)c(=O)n1C(F)F
active: [9] 5.33 µM
not listed: [17] | [18] | [19]
inactive: all other assays above

CCOP(=S)(OCC)Oc1ccc([N+](=O)[O-])cc1
active: [7] 50 µM | [9] 9.68 µM | [10] 50 µM | [13] 89.1 µM
not listed: [11]
inactive: all other assays above

CON=C(C(=O)OC)c1ccccc1CON=C(C)c1cccc(C(F)(F)F)c1
active: [1] 12.6 µM | [6] 24.1 µM | [7] 68.9 µM | [9] 32.1 µM
not listed: [11] | [13] | [17] | [19]
inactive: all other assays above

O=C(O)c1cc(Oc2ccc(C(F)(F)F)cc2Cl)ccc1[N+](=O)[O-]
active: [9] 60 µM
not listed: [10] | [11] | [18]
inactive: all other assays above

COP(=O)(OC)SCn1c(=O)oc2cc(Cl)cnc21
active: [9] 8.16 µM | [16] 10 µM
not listed: [13]
inactive: all other assays above

CCc1cnc(C2=NC(C)(C(C)C)C(=O)N2)c(C(=O)O)c1 (configuration not stated)
not listed: [13]
inactive: all other assays above

CC1=NNC(=O)N(/N=C/c2cccnc2)C1
not listed: [17] | [18] | [19]
inactive: all other assays above
